In the library only some 2.4% were active in any assay of this set; here they are far more common.
Pol beta inh = DNA polymerase beta (human) inhibition; Potency, µM (series often up to 114 µM), for inactives: at the highest dose activity change, negative = inhibition, actives largely listed as inhibitors; Pol beta primer extension/strand displacement, fluorescence kinetic; hit rate 1.3% among 340,000; P06746; further: potency means the concentration at half of the fitted maximal effect; on the % scale 0 is the no-effect control and ±100 the full control effect
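Values derive from four-parameter Hill fits of normalized kinetic data: reads at 0 and 10 min following addition of 50 nM substrate to 10 nM Pol beta preincubated 15 min with compound.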
POLI inh = DNA polymerase iota (human) inhibition; Pol iota fluorescent replication assay, 10 min; Potency, µM (top dose mostly 115 µM), for the others: at the highest dose activity, negative = inhibition, usual class: inhibitors; hit rate 1% among 390,000; AID 588590; further: potency means the concentration at half of the fitted maximal effect
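Pol iota at 10 nM preincubated 15 min with compounds at room temperature; reaction started with fluorescent substrate, 50 nM final. Fluorescence read kinetically at 0 and 10 min; buffer-only wells as negative control.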
FEN1 inhibitor = blocks human flap endonuclease 1; P39748; Recombinant FEN1 flap cleavage, fluorescence, 15 min; Potency, µM (doses to about 114 µM), inactives show top-dose activity change, negative = inhibition, usual class: inhibitors; hit rate 0.35% among 390,000; AID 588795; further: potency means the concentration at half of the fitted maximal effect; on the % scale 0 is the no-effect control and ±100 the full control effect; nearly all actives have a fitted effect of over 65% in size
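Quantitative HTS format: each compound was titrated, incubated with 10 nM nuclease for 15 min at room temperature, then challenged with flap substrate at 50 nM final. Signal change over 15 min gave concentration–effect curves.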
Pol kappa inh-1 = inhibitors of human DNA polymerase kappa. Q9UBT6. purified Pol kappa, fluorescent DNA synthesis assay, 10 min. Potency, µM (titrated, usually from 107 µM), without a hit: at the top dose activity, negative = inhibition, hits mostly inhibitors. hit rate 0.53% among 400,000. AID 588579; further: potency means the concentration at half of the fitted maximal effect; on the % scale 0 is the no-effect control and ±100 the full control effect
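Kinetic fluorescence screen: compound preincubated 15 min RT with 10 nM enzyme; 50 nM substrate (final) initiates; reads at 0/10 min.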
Pol eta inh-1 = inhibitors of human DNA polymerase eta. Q9Y253. recombinant Pol eta, fluorescent DNA replication assay. Potency, µM (doses to about 114 µM), without a hit: at the top dose activity change, negative = inhibition, most hits filed as inhibitors. hit rate 1.2% among 390,000; further: potency means the concentration at half of the fitted maximal effect; on the % scale 0 is the no-effect control and ±100 the full control effect
Target sequence (Q9Y253 whole entry, looked up): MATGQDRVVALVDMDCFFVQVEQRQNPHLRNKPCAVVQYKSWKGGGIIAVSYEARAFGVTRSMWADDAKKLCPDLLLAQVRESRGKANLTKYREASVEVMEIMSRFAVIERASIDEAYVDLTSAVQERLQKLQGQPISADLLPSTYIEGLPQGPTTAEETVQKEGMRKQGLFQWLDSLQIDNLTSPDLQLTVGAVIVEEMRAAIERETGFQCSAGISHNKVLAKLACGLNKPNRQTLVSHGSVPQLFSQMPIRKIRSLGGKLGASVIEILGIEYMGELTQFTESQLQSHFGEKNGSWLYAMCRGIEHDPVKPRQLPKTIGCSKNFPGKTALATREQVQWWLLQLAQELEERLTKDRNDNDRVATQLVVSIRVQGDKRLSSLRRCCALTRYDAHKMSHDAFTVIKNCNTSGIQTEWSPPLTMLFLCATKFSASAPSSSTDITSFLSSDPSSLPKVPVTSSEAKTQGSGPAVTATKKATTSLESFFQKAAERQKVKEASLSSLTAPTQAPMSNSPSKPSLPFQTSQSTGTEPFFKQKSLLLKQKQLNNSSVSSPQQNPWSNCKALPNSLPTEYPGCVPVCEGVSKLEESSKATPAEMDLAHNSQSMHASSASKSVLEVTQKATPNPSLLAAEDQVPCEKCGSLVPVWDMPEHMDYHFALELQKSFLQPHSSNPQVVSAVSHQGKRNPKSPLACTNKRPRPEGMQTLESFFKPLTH
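Fluorescent replication assay: 50 nM final substrate added after a 15 min room-temperature compound preincubation with 10 nM enzyme. Signal taken at 0 min and again at 10 min.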
Tb PGK inh = blocks T. brucei phosphoglycerate kinase; P07378; AID 602233; Potency, µM (top dose mostly 57.5 µM), for the others: at the top dose activity change, negative = inhibition, most hits filed as inhibitors; PGK/GAPDH coupled, Kinase-Glo luminescence, 60 min; hit rate 0.043% among 380,000; further: potency means the concentration at half of the fitted maximal effect; on the % scale 0 is the no-effect control and ±100 the full control effect; nearly all actives have a fitted effect of over 60% in size
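Recombinant glycosomal PGK reaction used 1,3-bisphosphoglycerate generated in-well by GAPDH (100nM final) in 100mM TEA pH 7.6, 5mM MgCl2, 0.01% Tween-20. After 60 minutes at room temperature, ATP was read by Kinase-Glo Plus luminescence end-point.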
GALK confirm = confirmation of human galactokinase (GALK) inhibitors; shares compounds with Pol eta inh-1; AID 2015; Potency, µM (top dose mostly 115 µM), inactives show top-dose activity, negative = inhibition, hits mostly inhibitors; purified GALK, Kinase-Glo ATP depletion luminescence; hit rate 70% among 150
Redox cycling = generates H2O2 by redox cycling, flagging GALK artifacts; Phenol red-HRP H2O2 redox cycling, absorbance 600 nm; Potency, µM (top dose mostly 115 µM), for inactives: at the top dose activity change, negative = H2O2 signal, actives largely listed as inhibitors; hit rate 40% among 150; shares compounds with Pol eta inh-1
HEK293 viability = reduces HEK-293 cell viability in GALK counter-screen; shares compounds with Pol eta inh-1; HEK-293 viability, ATP luminescence (CellTiter-Glo), 24/48 h; Potency, µM (highest dose often 46.1 µM), for the others: at the highest dose activity change, negative = cytotoxicity, actives largely listed as inhibitors; hit rate 10% among 170; AID 2547; further: potency means the concentration at half of the fitted maximal effect; on the % scale 0 is the no-effect control and ±100 the full control effect
Pol kappa inh-2 = confirmation of human DNA polymerase kappa inhibitors. shares compounds with Pol eta inh-1. purified Pol-kappa, fluorescent strand-displacement substrate. Potency, µM, hits mostly inhibitors. hit rate 76% among 920. AID 720501; further: potency means the concentration at half of the fitted maximal effect
Pol eta inh-2 = confirmation of human DNA polymerase eta inhibitors. shares compounds with Pol eta inh-1. Pol eta primer extension, TAMRA/BHQ fluorescence, 10 min. Potency, µM, actives largely listed as inhibitors. hit rate 64% among 2,600. AID 720502; further: potency means the concentration at half of the fitted maximal effect
The depositor's hits bear a star; i = inactive; ? = inconclusive; nt = no result given; ! = not active in a repeat; [ ] = remark or other dose. The call rests on the fitted dose curve; in most records, active means well fitted curve in the direction sought with a large enough effect; inconclusive means small, poorly fitted or top-dose-only effect, or another doubt; inactive means no such curve, though single readings can be large; an effect the other way counts as inactive or inconclusive.

SMILES	Pol beta inh	POLI inh	FEN1 inhibitor	Pol kappa inh-1	Pol eta inh-1	Tb PGK inh	Pol eta inh-2	others
O=[As]O[As]=O (stereo not given)	nt	nt	nt	4%[60.1 µM]	nt	nt	nt
O=C1NC(=O)N(c2ccccc2)C(=O)/C1=C/C=C/c1ccco1	?	?	?	40µM*	13µM*	-5%	38*
CCn1ncc(-c2ccnc3cc(C(=O)O)nn23)c1C	?	35µM*	-6%	-20%	25µM*	?	?
C#C[C@@]1(O)CC[C@@H]2[C@@H]3CCC4=CC(=O)CC[C@@]4(C)[C@H]3CC[C@]21C	nt	nt	nt	-2%[12 µM]	nt	nt	nt
Cc1ccc(N2C(=O)NC(=O)/C(=C\C=C\c3ccco3)C2=O)cc1C	40µM*	10µM*	?	25µM*	22µM*	-6%	60*
Cc1ccc(OCCn2cccc2/C=C2/C(=O)NC(=O)N(Cc3ccco3)C2=O)cc1	-14%	8.9µM*	?	28µM*	20µM*	-15%	67*
Cc1ccc(-n2c(C)cc(/C=C3/C(=O)NC(=O)N(Cc4ccco4)C3=O)c2C)cc1	?	20µM*	-5%	?	50µM*	-3%	?
CCCN1CCCC2Cc3nc(N)ncc3CC21 (stereo not given)	nt	nt	nt	0%[19.4 µM]	nt	nt	nt
CCCCc1ccc(C(=O)O)nc1	5%[57.1 µM]	-29%	11%	1%[60.1 µM]	-6%	-12%	nt
CC(C)NC(=O)C(C)N1CCN(S(=O)(=O)c2ccc3ccccc3c2)CC1 (stereo not given)	3%	39%	-5%	2%	11%	8%	nt
COc1cc([C@@H]2c3cc4c(c(O)c3C[C@H]3COC(=O)[C@@H]32)OCO4)cc(OC)c1OC	nt	22%	-11%	0%	nt	nt	nt
O=C(c1ccc2c(c1)N(Cc1cccc(F)c1)C(=O)c1ccccc1S2)N1CCC2(CC1)OCCO2	22µM*	-18%	-21%	-5%[60.1 µM]	?	-10%	?	Pol kappa inh-2=?
Cc1ccc(S(=O)(=O)Cc2ccc(C(=O)N3CCC4(CC3)OCCO4)o2)cc1	10µM*	?	-2%	?	13µM*	-11%	?
O=C(O)C1C(C(=O)O)C2(Cl)C(Cl)=C(Cl)C1(Cl)C2(Cl)Cl (stereo not given)	nt	45µM*	7%	79µM*	-6%	-12%	?
Cc1cccc(N2C(=O)NC(=O)/C(=C\c3cccn3-c3ccc(Cl)cc3)C2=O)c1	22µM*	22µM*	17%	79µM*	11µM*	-3%	60*
O=C(c1ccc2c(c1)N(Cc1ccc(F)cc1Cl)C(=O)c1ccccc1S2)N1CCC2(CC1)OCCO2	-7%	14%	7%	-9%[60.1 µM]	-13%	5%	nt
CC1(O)CCC2C3CCC4=CC(=O)CCC4=C3C=CC21C (stereo not given)	nt	24%	15%	4%	2%	-5%	nt
C=CCN1C(=O)/C(=C/c2cc(C)n(-c3cccnc3)c2C)C(=O)NC1=S	-26%	-13%	-1%	-19%	2%	-6%	nt
Cc1ncc2n1-c1ccc(Cl)cc1C(c1ccccc1F)=NC2O (stereo not given)	nt	nt	nt	16%[60.1 µM]	nt	nt	nt
CC(N)(COP(=O)(O)Oc1ccccc1)C(=O)O (stereo not given)	nt	nt	nt	4%[19.4 µM]	nt	nt	nt
Cc1ccc(CNC(=O)C(=O)NCC(c2cccnc2)N2CCN(c3ccc(F)cc3)CC2)cc1 (stereo not given)	?	29%	5%	-4%	-17%	-1%	nt
Cc1ccc2c(c1)[C@@H]1CN(C)CC[C@H]1N2	nt	nt	nt	-1%[19.4 µM]	nt	nt	nt
CCC1C(=O)OC[C@H]1Cc1cncn1C (stereo not given in full)	nt	nt	nt	-8%[60.1 µM]	nt	nt	nt
CN(C)c1ccc(/C=C/C=C2/C(=O)NC(=O)N(c3ccccc3)C2=O)cc1	1%	?	?	-24%	?	?	nt
Cn1ccnc1	-6%[57.1 µM]	-8%[58.9 µM]	?	13%[60.1 µM]	4%[57.1 µM]	nt	nt
SMILES	Pol beta inh	POLI inh	FEN1 inhibitor	Pol kappa inh-1	Pol eta inh-1	Tb PGK inh	Pol eta inh-2	others
Clc1ccc(COC(Cn2ccnc2)c2ccc(Cl)cc2Cl)cc1 (stereo not given)	15%	9%	?	?	-27%	-4%	nt
Cc1cc(N2CCOCC2)ccc1/C=C1\C(=O)NC(=O)N(c2ccccc2)C1=O	-18%	-20%	5%	-5%	-7%	-9%	nt
COCOC1CCC2C3CCC4=CC(=O)CCC4=C3C=CC12C (stereo not given)	nt	28µM*	-12%	?	?	-12%	?
O=C(O)CC1OCC=C2CN3CCC45C6=CC(=O)C(=O)C([N+](=O)[O-])=C6NC4C1C2CC35 (stereo not given)	?	1.8µM*!	-67%	40µM*	5µM*	?	nt	GALK confirm=11µM*;Redox cycling=5.3µM*;HEK293 viability=-1%
O=c1cc(-c2ccc(O)c(O)c2)oc2c(C3O[C@H](CO)[C@@H](O)[C@H](O)[C@H]3O)c(O)cc(O)c12 (stereo not given in full)	20µM*	28µM*	-18%	20µM*	?	5%	?	Pol kappa inh-2=19*
Clc1ccc(C(c2ccc(Cl)cc2)n2cc[n+](CC(OCc3ccc(Cl)cc3Cl)c3ccc(Cl)cc3Cl)c2)cc1 (stereo not given)	1%[57.1 µM]	?	79µM*	-12%[60.1 µM]	?	i	nt	Pol kappa inh-2=67*
Cc1cc(/C=C2\C(=O)NC(=O)N(Cc3ccco3)C2=O)c(C)n1-c1ccc(O)cc1	11µM*	?	?	40µM*	20µM*	-25%	?
